Experimental data: PubChem BioAssay

These molecules were tested against Torsin-1A-interacting protein 1 (Homo sapiens) (UniProt Q5JTV8) (assay: LAP1 binders from COS7 cell lysate, primary screen, small-molecule microarray, 635/667 nm fluorescence (AID 1116)). Conditions: COS7-hLAP1 lysate binding, 635 nm fluorescence, higher = more signal.
Chain of Torsin-1A-interacting protein 1 (Homo sapiens) (Q5JTV8 whole entry, looked up): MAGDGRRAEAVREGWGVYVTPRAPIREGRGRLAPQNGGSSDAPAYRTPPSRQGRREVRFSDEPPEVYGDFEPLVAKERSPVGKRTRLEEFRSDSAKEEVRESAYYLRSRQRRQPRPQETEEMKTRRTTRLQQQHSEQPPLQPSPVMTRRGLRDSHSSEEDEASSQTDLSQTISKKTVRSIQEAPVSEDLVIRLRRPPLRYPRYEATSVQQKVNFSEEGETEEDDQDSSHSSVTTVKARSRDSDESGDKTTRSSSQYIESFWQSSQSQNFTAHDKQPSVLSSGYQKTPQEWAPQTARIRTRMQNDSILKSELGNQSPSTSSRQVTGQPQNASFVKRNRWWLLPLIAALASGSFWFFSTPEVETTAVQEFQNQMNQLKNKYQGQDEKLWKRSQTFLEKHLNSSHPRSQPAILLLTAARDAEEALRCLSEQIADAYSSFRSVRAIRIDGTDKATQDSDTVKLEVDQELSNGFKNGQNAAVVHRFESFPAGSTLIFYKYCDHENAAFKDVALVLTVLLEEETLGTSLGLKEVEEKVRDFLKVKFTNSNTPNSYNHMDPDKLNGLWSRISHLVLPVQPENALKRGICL

| SMILES | composite z-score |
| --- | --- |
| CCN1C(=O)[C@H]2[C@H]3[C@H](O)[C@H](O)CC(=NOC[C@@H](C)[C@H](OCc4ccccc4)C(C)C)[C@@H]3CC[C@H]2C1=O | 0.329 |
| CCOC(=O)NN=C1C[C@@H](O)[C@@H](O)[C@@H]2[C@@H]3C(=O)N(C4CCCCC4)C(=O)[C@@H]3CC[C@@H]12 | 0.109 |
| CCc1cc2c(nc1CC)CCN(CCC(C)=NOC[C@@H](O)[C@H]1O[C@@H]3OC(C)(C)O[C@@H]3[C@H]1O)C2 | 0.455 |
| CC(C)NC(=O)[C@@H]1c2ccccc2C(=O)N(CC23CC4CC(CC(C4)C2)C3)[C@H]1c1ccc(CO)cc1 | 0.774 |
| CN1C(=O)C2C=CC(C(O)C(c3ccccc3)c3ccccc3)N(NC(=O)OC(C)(C)C)C2C1=O (centres undefined) | 2.59 |
| CC(C)(C)OC(=O)CC[C@]1(C(N)=O)COC(c2ccc(OCCCO)cc2)=N1 | 2.08 |
| C/C=C\[C@@H](NCc1ccccc1Br)[C@@H](O)Cc1ccccc1 | -0.541 |
| CCOC(=O)C1=CC[C@H]2C(=O)N(CC)C(=O)[C@@H]12 | 0.184 |
| COC(=O)C1(C)C=C2C(=C(c3ccccc3)C(=O)C2C)CN1 (centres undefined) | 1.72 |
| CO[C@@H]1COC(=O)CC=C[C@@H](C)[C@@H]2C=C[C@H](O)[C@@H](COC(=O)CCC[C@H]1C)O2 | 0.962 |
| CCOC(=O)[C@H](Cc1ccccc1)NC(=O)CCC1CC(OC(=O)NCc2ccc3c(c2)OCO3)CC2(CCCC(COC(=O)NCC(c3ccccc3)c3ccccc3)O2)O1 (some centres undefined) | 0.313 |
| CN1C(=O)C2C(C1=O)C1C=C(CCCO)C2C(c2ccc(CN3CCCC3)cc2)N1C (centres undefined) | 0.0993 |
| [N-]=[N+]=NCc1ccccc1[C@@H]1OC(c2ccc(OCCCO)cc2)=N[C@]1(Cc1ccccc1)C(=O)N1CCOCC1 | 3.31 |
| CO[C@@H]1COC(=O)CCC[C@@H](C)[C@H](OC)COC(=O)CCC[C@H]1C | 0.665 |
| C=COC[C@H]1CN2[C@@H](CC[C@@H](C)[C@@H]2c2ccc(Br)cc2)C(=O)O1 | -0.415 |
| CC(C)=CCCC(C)=CCON=C1[C@H]2CCn3c(=O)n(Cc4cc5c(cc4Cl)OCO5)c(=O)n3[C@H]2[C@H](O)[C@@H]2O[C@H]12 | 0.989 |
| C=CCOC(=O)[C@H]1[C@@H]2C(=O)O[C@@H](c3ccccc3)[C@@H](c3ccccc3)N2[C@@H](c2ccc(OCCOC(=O)[C@H]3C[C@H]4C(=O)N5CCC[C@H]5C(=O)N4[C@H]3c3cccc(OCCO)c3)cc2)[C@]12C(=O)Nc1ccc(I)cc12 | 3.33 |
| COc1ccc(-c2ccc3c(n2)CCCN3CC(O)CN2CCCc3nc(C)c(C)cc32)cc1 (centres undefined) | 0.833 |
| COC(=O)[C@@]1(Cc2ccccc2)[C@H]2c3cc(C(=O)N4CCCC4)n(Cc4ccccn4)c3C[C@H]2CN1C(=O)c1ccccc1 | 2.42 |
| CC(C)NC(=O)[C@@]1(C)c2ccccc2C(=O)N(Cc2cc(F)cc(C(F)(F)F)c2)[C@H]1c1ccc(CO)cc1 | 0.363 |
| CO[C@H]1COC(=O)[C@H](C)COC(=O)CC=C[C@@H](C)[C@H](OC)COC(=O)CC=C[C@@H]1C | -0.0635 |
| CC(=O)OC[C@H]1O[C@H](CCON=C(C)CCC(=O)OC[C@H]2O[C@H](C#Cc3ccccc3)C=C[C@@H]2Oc2ccc(C)cc2)C=C[C@@H]1OC(C)=O | 0.245 |
| CN(C)C(=O)[C@@]1(Cc2ccccc2)N=C(c2ccc(OCCCO)cc2)O[C@H]1c1ccccc1CN=[N+]=[N-] | 2.95 |
| C=CCC(OC(C)=O)[C@@H]1[C@@H](N(Cc2cc3ccccc3o2)C(=O)Cc2ccc(F)cc2)c2cc(OCCCO)ccc2N1C(=O)Cc1ccc(OC)cc1 (some centres undefined) | 0.158 |
| COc1ccc(O[C@H]2C=C[C@@H](c3ccccc3)O[C@@H]2COC(=O)CCC(C)=NO[C@H](C)c2cn([C@@H]3COC[C@H]3O)nn2)cc1 | 0.68 |
| O=C(NN=C1C[C@@H](O)[C@@H](O)[C@@H]2[C@@H]3C(=O)N(c4cccc(Oc5ccccc5)c4)C(=O)[C@@H]3CC[C@H]12)OCc1ccccc1 | -0.0681 |
| C=CCOC(=O)[C@H]1[C@@H]2C(=O)O[C@@H](c3ccccc3)[C@@H](c3ccccc3)N2[C@@H](c2ccc(OCCOC(=O)[C@H]3C[C@H]4C(=O)N[C@@H](Cc5ccccc5)C(=O)N4[C@H]3c3ccc(O)cc3)cc2)[C@]12C(=O)Nc1ccccc12 | 0.985 |
| COCCCNC(=O)[C@@]1(Sc2ccc(C)cc2)CC(=O)N(Cc2ccccc2)[C@@H]1c1ccc(CO)cc1I | 1.5 |
| CCCCCN1CC=CC23O[C@@H]4C=CCOC(=O)[C@@H]4[C@H]2C(=O)N(C(CO)C(C)C)[C@@H]3C1=O (some centres undefined) | -0.0843 |
